Only some compounds are listed: those with a hit (about 7.5% of all), similar ones and a draw of the others.
FLuc modulator – counter-screen for miR-21 project: firefly luciferase inhibitors or activators | P08659 | purified FLuc, Km substrates, luminescence inhibition | Potency, µM (series often up to 57.5 µM), hits mostly inhibitors | actives 6.9% (n = 360,000); also: nearly all actives have a fitted effect of over 55% in size
Target sequence (P08659 whole entry, looked up): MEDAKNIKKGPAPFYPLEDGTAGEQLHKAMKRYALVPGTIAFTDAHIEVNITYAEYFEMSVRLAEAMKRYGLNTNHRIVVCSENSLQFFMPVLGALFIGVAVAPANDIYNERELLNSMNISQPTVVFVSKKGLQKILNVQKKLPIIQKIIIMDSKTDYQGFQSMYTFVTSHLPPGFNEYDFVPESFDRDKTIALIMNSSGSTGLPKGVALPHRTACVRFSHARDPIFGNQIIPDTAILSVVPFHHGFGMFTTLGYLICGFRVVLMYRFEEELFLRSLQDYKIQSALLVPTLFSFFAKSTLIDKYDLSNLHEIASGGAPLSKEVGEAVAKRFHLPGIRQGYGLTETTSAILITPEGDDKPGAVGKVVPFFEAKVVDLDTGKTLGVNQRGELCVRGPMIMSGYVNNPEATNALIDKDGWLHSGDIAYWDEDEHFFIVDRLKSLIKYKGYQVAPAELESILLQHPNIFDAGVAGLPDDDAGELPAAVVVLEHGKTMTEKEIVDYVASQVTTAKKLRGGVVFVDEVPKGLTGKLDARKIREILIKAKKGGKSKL
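Purified P. pyralis luciferase (10nM final) with 10uM D-luciferin and 10uM ATP (Km levels) in 50mM Tris acetate pH 7.5, 10mM Mg acetate, 0.01% Tween-20, 0.05% BSA; qHTS 6-point titration, ~60 µM downward; luminescence read.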
Rab9 promoter act – activates the Rab9 promoter; Huh7 Rab9 promoter-luciferase reporter, luminescence, 24 h; Potency, µM (top dose mostly 9.22 µM), actives largely listed as activators; actives 2.8% (n = 320,000); AID 485297; also: nearly all actives have a fitted effect of over 60% in size
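Luciferase signal after 10 min detection reagent at ambient indicates Rab9 promoter upregulation; stably transfected Huh7 cells were treated 24 h with compound in DMSO at 37 °C, 5% CO2.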
Luc counter – counter-screen: inhibitors of Kinase-Glo firefly luciferase | Q27757 | actives 0.28% (n = 200,000) | Potency, µM (top dose mostly 38.3 µM), usual class: inhibitors | Kinase-Glo luciferase, ATP luminescence, 8 min; also: nearly all actives have a fitted effect of over 60% in size
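Light output from Kinase-Glo luciferase with luciferin and 10 uM ATP in 50 mM imidazole pH 7.2, KCl, MgCl2, Tween 20, BSA; compound pin-delivered, 8-min ambient incubation, then luminescence read.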
SMN2 splice enh – enhancers of SMN2 splice variant expression. AID 1458. HEK293 SMN2-luciferase splicing reporter, luminescence, 30-36 h. actives 2.8% (n = 210,000). Potency, µM (doses to about 46.1 µM), hits mostly activators; also: nearly all actives have a fitted effect of over 55% in size
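HEK293 cells carry an SMN2 minigene-luciferase reporter in which exon 7 inclusion puts luciferase in frame. Cells were seeded at 2000 cells/well, attached for 10-12 hours, then exposed to compounds for 30-36 hours at 37C before ONE-Glo luminescence.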
NPC1 promoter act – NPC1 promoter activation; actives 2.4% (n = 320,000); AID 485313; Huh7 NPC1 promoter luciferase reporter, 24 h; Potency, µM (doses to about 9.22 µM), hits mostly activators; also: nearly all actives have a fitted effect of over 60% in size
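NPC1 promoter–luciferase Huh7 cells; 24 h compound; luminescence.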
ELG1 genotoxic – genotoxicity induction in ELG1-luciferase HEK293T cells | HEK293T ELG1-luciferase reporter, luminescence, 16 h | AID 504466 | actives 1.3% (n = 330,000) | Potency, µM (series often up to 46 µM), most hits filed as activators; also: nearly all actives have a fitted effect of over 60% in size
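Luminescence read-out: rising ELG1-luciferase signal, reflecting elevated ELG1 protein under genetic stress, flags genotoxic compounds. Cells were treated for 16 hr at 37 °C before ONE-Glo detection.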
Numbers stand for hits; – = inactive; ? = inconclusive; · = not tested or not shown; [ ] = remark or other dose. Calls follow the shape of the dose curve; as a rule, active = well fitted curve in the direction sought with a large enough effect; inconclusive = small, poorly fitted or top-dose-only effect, or another doubt; inactive = no such curve, though single readings can be large; an effect the other way counts as inactive or inconclusive.

SMILES	FLuc modulator	Rab9 promoter act	Luc counter	SMN2 splice enh	NPC1 promoter act	ELG1 genotoxic
O=C(O)CCSc1nnc(-c2ccc3c(c2)OCO3)o1	13µM	–	–	–	–	–
O=C(Nc1ccc2oc(-c3cccnc3)nc2c1)c1ccc(-c2ccccc2OC(F)(F)F)o1	–	·	·	–	·	·
COCCn1c(SCC(=O)c2ccc3c(c2)OCCO3)nnc1-c1ccco1	–	–	–	–	–	–
COc1ccc(/C=C2\CCC(C3CCCC3)C2=O)cc1OC (stereo unspecified)	11µM	–	·	·	?	?
COc1ccc(N=C2S/C(=C\c3cc(C)n(C)c3C)C(=O)N2C)cc1	–	–	–	–	–	–
O=C(N/N=C/c1nn(-c2ccccc2)cc1-c1ccccc1)c1ccncc1	9.5µM	–	–	?	–	–
Cc1ccc(C(=O)NCCc2ccc(F)cc2)s1	9.5µM	2.8µM	–	4.5µM	1.4µM	?
O=C1CN(C(=O)c2ccc(S(=O)(=O)N3CCCC3)cc2)C(c2ccc(F)cc2)c2cc(Br)ccc2N1 (stereo unspecified)	–	·	·	–	·	·
N#Cc1nc(-c2cccc3ccccc23)oc1NCC1CCCO1 (stereo unspecified)	12µM	–	·	·	–	?
Cc1cc(NC(=O)N2CCC(CN3CCCCCC3)CC2)ccc1Br	–	·	·	·	·	·
COc1ccccc1CNc1ncnc2onc(-c3ccc(Cl)cc3)c12	–	·	·	–	·	·
Brc1ccc2nc(-c3c[nH]c4ccccc34)cn2c1	1.5µM	1µM	–	10µM	2.2µM	?
COC(=O)c1ccc(NC(=O)n2ncc3c(C)cccc32)cc1	–	·	·	·	·	·
Cc1onc(-c2ccccc2Cl)c1C(=O)Nc1nnc(C(C)C)s1	–	–	–	–	–	–
O=C(Nc1cccnc1)c1ccc(COc2ccccc2Cl)o1	?	–	–	–	–	–
CC(C)C(=O)Nc1nnc(NC(=S)Nc2ccccc2)s1	21.3µM	4.47µM	–	–	?	?
CCn1cnc2sc(C(=O)Oc3cccc(C)c3)c(C)c2c1=O	?	?	–	–	?	18.3µM
C#CCSc1nc(-c2cccs2)ccc1C#N	–	–	–	–	–	–
CCN(CC)c1ccc(N=Cc2cc(Br)ccc2O)cc1	9.53µM	–	–	–	–	–
Cc1ccc2nc(NC(=O)/C=C/c3ccc4c(c3)OCO4)sc2c1	–	–	–	–	–	?
CN(C)CCc1c[nH]c2ccc(CS(=O)(=O)N3CCCC3)cc12	·	·	–	–	·	·
Cc1ccccc1OCc1nnc(SCC(=O)Nc2ccc(N3CCOCC3)cc2)n1C	?	–	·	·	–	–
Cc1occc1C(=O)Nc1nnc(-c2cccs2)s1	?	3.2µM	–	3.5µM	?	?
NS(=O)(=O)c1ccc(NC(=O)CSc2nnc(-c3ccc(O)cc3)o2)cc1	?	–	·	·	–	–
N#Cc1nc(-c2ccc(F)cc2)oc1NCCCn1ccnc1	–	–	–	–	–	–
SMILES	FLuc modulator	Rab9 promoter act	Luc counter	SMN2 splice enh	NPC1 promoter act	ELG1 genotoxic
CC(=O)c1ccc(-c2ccc(C(=O)N(C)Cc3nc4ccccc4c(=O)[nH]3)o2)cc1	–	–	·	·	–	–
CCOc1ccc2cc(C#N)c(SCC(=O)N3CCOCC3)nc2c1	?	3.98µM	–	–	3.98µM	2.59µM
O=C(Nc1ccc(-c2csc(-c3ccccc3)n2)cc1)c1ccccc1	–	–	–	–	–	–
CCCCCc1ccc(-c2cn(Cc3ccc(C)cc3)nn2)cc1	?	3.5µM	·	·	?	–
CCOc1ccc(-n2nc3ccc(NC(=O)c4ccc(-c5cccc(Cl)c5)o4)cc3n2)cc1	?	·	·	–	·	·
Cc1c(C(=O)O)cnc2cc(-c3ccc(Cl)cc3)nn12	9.53µM	?	–	11.2µM	?	?
Cc1ccc2oc(C(=O)N3CCC(C(N)=O)(N4CCCCC4)CC3)c(C)c2c1	–	–	·	·	–	–
COc1ccc(NC(=O)CSc2ccc(C)cc2)cc1	21µM	–	–	–	?	?
COCc1cc(C)nc2sc3c(c12)NC(c1ccccc1C(=O)O)N(c1cccc(C(F)(F)F)c1)C3=O (stereo unspecified)	?	·	·	–	·	·
